The text below walks through data of the antibiotic and cytotoxicity screens of Wong et al. (2023).

Out of some 39,000 compounds screened, about 3,300 (8.5%) were called active. Shown is part of a subset that was picked to be rich in actives.

In the assay the test system is HepG2. The assay is described as follows: cytotoxicity call (relative viability < 0.9). As to conditions: 10 µM.
Take `C[C@H](CO)N1C[C@H](C)[C@@H](CN(C)S(=O)(=O)c2ccc(F)cc2)Oc2ccc(NC(=O)Cn3cnnn3)cc2CC1=O`: the cytotoxicity call was “inactive”.

Regarding `C[C@H](CO)N1C[C@H](C)[C@H](CN(C)C(=O)Nc2ccc3c(c2)OCO3)Oc2c(NC(=O)c3ccncc3)cccc2C1=O`, the cytotoxicity call is “inactive”. Take `C[C@H]1CN([C@@H](C)CO)C(=O)c2cccc(NC(=O)NC3CCCCC3)c2O[C@H]1CN(C)Cc1ccc(Oc2ccccc2)cc1`: the cytotoxicity call was “inactive”.

For the compound `Cc1ccc(S(=O)(=O)Nc2ccc3c(c2)C(=O)N([C@H](C)CO)C[C@H](C)[C@@H](CN(C)S(=O)(=O)c2ccc(F)cc2)OCCCC[C@H](C)O3)cc1`, the cytotoxicity call was “inactive”. The same measure for `Cc1noc(C)c1S(=O)(=O)Nc1ccc2c(c1)CC(=O)N([C@@H](C)CO)C[C@@H](C)[C@H](CN(C)Cc1ccccc1)O2`: “inactive”; for `Cc1noc(C)c1S(=O)(=O)Nc1ccc2c(c1)C(=O)N([C@H](C)CO)C[C@@H](C)[C@@H](CN(C)Cc1ccncc1)O2`: “inactive”.

As to `C[C@@H]1CCCCO[C@H](CN(C)CC2CC2)[C@@H](C)CN([C@H](C)CO)C(=O)c2cc(NC(=O)Nc3ccc4c(c3)OCO4)ccc2O1`, the cytotoxicity call was “inactive”. The same measure for `C[C@@H]1CN([C@H](C)CO)C(=O)Cc2cc(NC(=O)Cc3ccccc3)ccc2O[C@H]1CN(C)Cc1ccc(Oc2ccccc2)cc1`: “inactive”. In the case of `CC1CCC2(OC1)OC1CC3C4CCC5CC(O)CCC5(C)C4CC(=O)C3(C)C1C2C` (centres undefined), the cytotoxicity call is “inactive”. For `C[C@H]1CN([C@@H](C)CO)S(=O)(=O)c2ccc(C#CC3CCCC3)cc2O[C@H]1CN(C)Cc1cncnc1`, the cytotoxicity call is “inactive”. The same measure for `CN(C)CCNC(=O)[C@H]1CN(Cc2cnn(C)c2)Cc2ccnn2C1`: “inactive”; for `O=C(C[C@@H]1C[C@H]2c3cc(NS(=O)(=O)c4ccc(F)cc4)ccc3O[C@H]2[C@H](CO)O1)NC1CCCCC1`: “inactive”; for `C[C@H]1CN([C@@H](C)CO)C(=O)c2cc(NS(=O)(=O)c3cccs3)ccc2O[C@@H]1CN(C)S(=O)(=O)c1ccc(F)cc1`: “inactive”. For `NCc1nnnn1-c1ccc(F)cc1`, the cytotoxicity call was “inactive”.

With `C[C@H]1CN([C@@H](C)CO)C(=O)CCCn2cc(nn2)CO[C@@H]1CN(C)C(=O)Nc1cccc(Oc2ccccn2)c1`, the cytotoxicity call is “inactive”. Regarding `CO[C@H](C(=O)N(C)C[C@@H]1OCc2ccccc2-c2c(n(C)c3ccccc23)C(=O)N([C@H](C)CO)C[C@H]1C)c1ccccc1`, the cytotoxicity call was “inactive”. The same measure for `C[C@@H]1CN([C@@H](C)CO)C(=O)Cc2cc(NC(=O)Nc3cccc4ccccc34)ccc2O[C@@H]1CN(C)S(=O)(=O)c1ccc(Cl)cc1`: “active”; for `CCCCc1oc2ccccc2c1C(=O)c1cc(I)c(OCCN(CC)CC)c(I)c1`: “active”; for `CN(C)CCCN1c2ccccc2CCc2ccc(Cl)cc21.Cl`: “inactive”.

Regarding `COc1ccc(CN(C)C[C@@H]2OCCCC[C@@H](C)Oc3ccc(NC(=O)Nc4ccc(OC)cc4)cc3C(=O)N([C@H](C)CO)C[C@H]2C)cc1`, the cytotoxicity call is “inactive”. As for `Cc1ccc(S(=O)(=O)Nc2ccc3c(c2)C(=O)N([C@H](C)CO)C[C@@H](C)[C@H](CN(C)Cc2ccc4c(c2)OCO4)OCCCC[C@H](C)O3)cc1`, the cytotoxicity call was “active”. Take `C=CCN(C(=O)[C@H]1N(C(C)(C)CO)C(=O)[C@H]2[C@H](C(=O)O)[C@@H]3C=C[C@@]21O3)C(C)(C)C`: the cytotoxicity call was “inactive”. For the compound `CC(=O)N[C@H]1C/C=C/C[C@@H](CC(=O)NCc2ccc(Cl)cc2)C(=O)NC[C@@H](c2ccccc2)OC1=O`, the cytotoxicity call is “inactive”. Consider `C[C@H](CO)N1C[C@H](C)[C@H](CN(C)S(=O)(=O)c2ccc(Cl)cc2)OCCCC[C@H](C)Oc2ccc(NC(=O)CCC(F)(F)F)cc2C1=O`, for which the cytotoxicity call is “inactive”. Take `C[C@H]1CN([C@@H](C)CO)C(=O)c2cccc(NS(=O)(=O)c3ccc(Cl)cc3)c2O[C@H]1CN(C)Cc1ccc(Cl)c(Cl)c1`: the cytotoxicity call was “inactive”. As to `C[C@H](CO)N1C[C@H](C)[C@H](CN(C)Cc2ccc(Cl)c(Cl)c2)OCc2ccccc2-c2c(n(C)c3ccccc23)C1=O`, the cytotoxicity call was “active”. Consider `O=c1[nH]cnc2nc[nH]c12`, for which the cytotoxicity call is “inactive”.

With `O=C1CC[C@H](C(=O)N2CCCCC2)N1`, the cytotoxicity call is “inactive”.

For the compound `C=CCC[C@H](Cc1ccc(F)cc1)C(=O)O[C@@H](CNC(=O)[C@@H](CC=C)CC(=O)N[C@H](CO)Cc1ccccc1)c1ccccc1`, the cytotoxicity call was “inactive”. For the compound `C[C@@H]1CCCCO[C@H](CN(C)C(=O)Cc2ccccc2)[C@@H](C)CN([C@H](C)CO)C(=O)c2cc(NC(=O)Nc3ccc(F)cc3)ccc2O1`, the cytotoxicity call was “inactive”. Regarding `COc1ccc(NC(=O)Nc2ccc3c(c2)CC(=O)N([C@H](C)CO)C[C@@H](C)[C@@H](CN(C)Cc2ccc(C(=O)Nc4ccccc4N)cc2)O3)cc1`, the cytotoxicity call is “active”. The same measure for `CC(C)CC#Cc1cnc2c(c1)C(=O)N([C@H](C)CO)C[C@@H](C)[C@@H](CN(C)S(=O)(=O)c1ccccc1)O2`: “inactive”; for `Fc1cccc(-c2csc(COc3ccccc3Cl)n2)c1`: “inactive”; for `C[C@@H]1CN([C@H](C)CO)C(=O)c2cc(NS(=O)(=O)c3ccc(Cl)cc3)ccc2O[C@@H](C)CCCCO[C@@H]1CN(C)Cc1ccc(Cl)c(Cl)c1`: “active”.

As to `COc1ccc(C(=O)Nc2cccc(CN3C(=O)[C@@]4(O[C@@H](CC(=O)N5CCC[C@H]5CO)[C@H]([Si](C)(C)c5ccc(OC)cc5)[C@H]4C)c4ccccc43)c2)cc1`, the cytotoxicity call is “inactive”. For the compound `C[C@@H]1CN([C@H](C)CO)S(=O)(=O)c2ccc(C3=CCCCC3)cc2O[C@@H]1CN(C)C(=O)C1CCOCC1`, the cytotoxicity call was “inactive”. The same measure for `O=C(C[C@@H]1CC[C@H](NC(=O)CN2CCOCC2)[C@H](CO)O1)NCc1cccc(F)c1`: “inactive”. Consider `C[C@@H]1CCCCO[C@@H](CN(C)CC2CC2)[C@H](C)CN([C@@H](C)CO)C(=O)c2cc(NC(=O)c3ccccc3)ccc2O1`, for which the cytotoxicity call is “inactive”. Take `CC(=O)Nc1ccc(CC(=O)O)cc1`: the cytotoxicity call is “inactive”. Turning to `COc1ccc2[nH]c3c(-c4cccc5ccccc45)nccc3c2c1`, the cytotoxicity call was “inactive”. With `NC1CCN(Cc2ccccc2)CC1`, the cytotoxicity call was “inactive”. As for `C[C@@H]1CN([C@@H](C)CO)C(=O)c2cc(NC(=O)CCC(F)(F)F)ccc2O[C@@H](C)CCCCO[C@H]1CN(C)C(=O)Nc1cccc2ccccc12`, the cytotoxicity call is “inactive”.
